Hit rate of the full screen: of about 48,000 compounds, about 120 (0.25%) were called active. Roughly 4% stayed inconclusive and do not appear here. Calls follow the shape of the dose curve; as a rule, active = well fitted activation curve with a large enough effect; inconclusive = small, poorly fitted or top-dose-only effect, or another doubt; inactive = no such curve, though single readings can be large or run the other way. The list comes from a sample in which actives are over-represented; it also holds similar structures and randomly drawn compounds. Entries that show only a call come without a potency.
experiment: Primary qHTS for Identification of Small Molecule Activators of Huntingtin-Antisense Promoter Activity; details: HEK293 HTT-AS promoter firefly luciferase reporter, 24 h; series mostly up to 57.5 µM; also: nearly all actives have a fitted effect of over 55% in size
Text: Assay Provider: Russell L. Margolis M.D.
Department Neurology, Johns Hopkins University School of Medicine, Baltimore, MD
Huntington's Disease (HD) is a neurodegenerative disorder caused by a CAG repeat expansion in exon 1 of huntingtin (HTT). While there are currently no disease-modifying treatments for HD, recent efforts have focused on development of nucleotide-based therapeutics to lower HTT expression. As an alternative to siRNA or oligonucleotide methods, we hypothesized that suppression of HTT expression might be accomplished by small molecules that either (1) directly decrease HTT expression by suppressing HTT promoter activity or (2) indirectly decrease HTT expression by increasing the promoter activity of HTT-AS, the gene antisense to HTT that appears to inhibit expression of HTT.
We developed and employed a high throughput screen for modifiers of HTT and HTT-AS promoter activity using luminescent reporter HEK293 cells; of the 52,041 compounds tested, we identified 898 replicable hits. We used a rigorous stepwise approach to assess compound toxicity and the capacity of the compounds to specifically lower huntingtin protein in 5 different cell lines, including HEK293 cells, HD lymphoblastoid cells, mouse primary neurons, HD iPSCs differentiated into cortical-like neurons, and HD hESCs. We found no compounds which were able to lower huntingtin without lowering cell viability in all assays, though the potential efficacy of a few compounds at non-toxic doses could not be excluded.
SEQUENCE No. (1, 2, 3, etc.); […] (e.g., Cells, Incubation, Reagent, etc.); VALUE and DESCRIPTION.
1; Reagent; 4 uL; 2,500 Hek293 luciferase reporter cells per wells
3; Compound; 23 nL; Control inhibitor / compound library
5; Reagent; 2.5 uL; Firefly Luc reagent; Dual-Glo Luciferase Reporter Assay System (Promega)
6; Time; 10 min; room temperature incubation
7; Detection; Luminescence; FLuc
NOTES (numbers refer to sequence above)
1; High-throughput screening, measuring luminescence from a Hek293 luciferase reporter, was performed in 1,536 well white-walled tissue-culture treated plates. 2,500 cells were plated in 4 µL of Opti-MEM per well using a Multidrop Combi Reagent Dispenser (ThermoFisher).
2; Assay plates were cultured for 24 hours.
3; Control inhibitor (PTC124; final concentration of 50 uM) and compound library (at final concentrations of 460 nM - 57.5 uM) were added to the assay plate using the Kalypsis Pintool Robotic System equipped with 1536 pinheads.
4; Cells were then incubated for 24 hours at 37 degrees C prior to luminescence measurements.
5; In all cases, luminescence was measured using the Dual-Glo Luciferase Reporter Assay System (Promega) following the manufacturer's instructions.
6; Room temperature incubation.
7; Luminescence signal was obtained using the PerkinElmer ViewLux plate reader. Results were normalized to vehicle control (0% activity) and zero RLU (-100% activity).
Potency is read from the fitted curve at half-maximal effect.

Row | Compound | activity change, positive = activation | Potency
1 | CCN(CC)CCNc1ncnc2c1cnn2-c1cc(Cl)ccc1C | inactive | –
2 | COc1cc2ccccc2cc1C(=O)Nc1cccc(-c2nc3ccccc3o2)c1 | 4.7% [at 11.5 µM, percent change from vehicle, -100% = no light] (inactive) | –
3 | Fc1ccc(CN2CCc3nc(Nc4ccccc4)ncc3C2)cc1F | inactive | –
4 | CCCOC(=O)c1c(NC(=O)c2cc3nc(-c4ccc(OC)cc4)cc(C(F)(F)F)n3n2)sc2c1CCCC2 | inactive | –
5 | COc1cc(C(=O)Nc2ccc(OCc3cc(=O)n4ccc(C)cc4n3)cc2)cc(OC)c1OC | inactive | –
6 | Cc1ccc(S(=O)(=O)N(Cc2nc(-c3ccc(Cl)cc3)no2)C2CCCCC2)cc1 | inactive | –
7 | COC(=O)c1cc(NC(=O)CCS(=O)(=O)c2cc(Br)cc3c2N(C(=O)C2CC2)CC3)cc(C(=O)OC)c1 | inactive | –
8 | Cc1cc2c(cc1S(=O)(=O)CCC(=O)Nc1ccc(OC(F)(F)F)cc1)OCC(=O)N2 | inactive | –
9 | COc1ccc(-c2c3c(=O)n(C)c(=O)n(C)c3c3c(C)nc4ccccc4n23)cc1 | inactive | –
10 | CCn1cc(C(=O)N2CCN(c3cc(C)ccc3C)CC2)c(=O)c2cc(S(=O)(=O)N(C)C3CCCCC3)ccc21 | inactive | –
11 | C=Cc1c(C)c2cc3nc(cc4[nH]c(cc5nc(cc1[nH]2)C(C)=C5CCC(=O)O)c(CCC(=O)OC)c4C)[C@@]1(C)C3=CC=C(C(=O)OC)[C@H]1C(=O)OC | inactive | –
12 | CCOC(=O)c1oc2ccc(S(=O)(=O)n3nc(-c4ccccc4OC)cc3N)cc2c1C | inactive | –
13 | CC(=O)c1ccc(NC(=O)c2nc(-c3ccc(C)cc3)n3c2CCCCC3)cc1 | inactive | –
14 | Cc1ccc(CN2C(=O)SC(Nc3ccccc3)C2=O)cc1 (stereo unspecified) | inactive | –
15 | COc1ccc(CNS(=O)(=O)c2cc3c4c(c2)CCN4C(=O)CC3)cc1 | inactive | –
16 | Cc1cc(C)cc(NC(=O)Cn2nc(N3CCN(c4ccccc4)CC3)ccc2=O)c1 | inactive | –
17 | O=C(CSc1nc2c(c(=O)[nH]1)CN(Cc1ccc3c(c1)OCO3)CC2)Nc1cc(F)ccc1F | inactive | –
18 | Cc1cccc(C(=O)N2CCc3cc(CNC(=O)Cc4ccc(F)cc4)ccc32)c1 | inactive | –
19 | Cc1cccc(N2CCN(c3ccc(C(=O)O)cc3NC(=O)c3ccccc3F)CC2C)c1 (stereo unspecified) | inactive | –
20 | COc1ccc(NC(=O)CCc2nnc3n(CC(C)C)c(=O)c4ccccc4n23)cc1OC | inactive | –
21 | O=C(NC1CCCCC1)c1ccc(Cn2c(SCc3ccccc3)nc3cccnc32)cc1 | inactive | –
22 | CC(=O)N1CCCc2cc(S(=O)(=O)N3CCC(C(=O)NCc4ccc(F)cc4)CC3)ccc21 | inactive | –
23 | CSc1nc(Nc2ccc(F)cc2)cc(-c2ccccc2)n1 | inactive | –

Row | Compound | activity change, positive = activation | Potency
24 | COc1ccc(CCNC(=O)c2ccc(CSCc3ccc(C)cc3)o2)cc1OC | inactive | –
25 | CCCN(CCC)C(=O)C(Cc1ccccc1)NS(=O)(=O)c1ccc2c(c1)c(=O)n(C)c(=O)n2C (stereo unspecified) | inactive | –
26 | COc1cccc(C(c2c(O)cc(C)n(Cc3ccco3)c2=O)N2CCN(c3ccccc3)CC2)c1 (stereo unspecified) | inactive | –
27 | Cc1ccccc1Cn1nc(C)c(NC(=O)c2cc(-c3ccc(F)cc3)on2)c1C | inactive | –
28 | CC[C@]12C=CCN3CC[C@@]4(c5cc([C@@]6(C(=O)OC)C[C@H]7C[C@@H](C(C)(F)F)CN(Cc8c6[nH]c6ccccc86)C7)c(OC)cc5N(C)[C@H]4[C@@](O)(C(=O)OC)[C@H]1OC(C)=O)[C@@H]32 | inactive | –
29 | O=C(CN1CCSc2ccccc21)N1CCN(c2ccccc2)CC1 | inactive | –
30 | COc1ccc(OC)c(-c2noc(N3CCN(c4cc(Cl)ccc4C)CC3)n2)c1 | inactive | –
31 | COc1ccc(C(=O)Nc2ccc(-n3nncc3-c3ccccc3)cc2)cc1OC | inactive | –
32 | Cc1ccc(-c2nnc(SCc3ccccc3C)o2)cc1 | – | 14.1 µM (active)
33 | COc1cccc(-n2cc(C(=O)NCc3cccc(Cl)c3)c3ccccc3c2=O)c1 | inactive | –
34 | CSc1ccc(C2C(C(=O)Nc3ccccc3)=C(C)Nc3nc4ccccc4n32)cc1 (stereo unspecified) | inactive | –
35 | CCCC(=O)N1CCN(c2nc3c(OC)ccc(C)c3s2)CC1 | inactive | –
36 | O=C(NCc1ccc(Cl)cc1)c1ccc2c(c1)nnn2C1CCCC1 | inactive | –
37 | COc1ccc(-c2nc(CN3CCC(C(=O)NCc4ccccc4)CC3)c(C)o2)cc1OC | inactive | –
38 | Cc1ccc(N2CC(NC(=O)Cc3cccs3)CC2=O)cc1 (stereo unspecified) | inactive | –
39 | CCCN(C(=O)Cn1cc(S(=O)(=O)N2CCN(c3ccccc3F)CC2)c2ccccc2c1=O)c1cccc(C)c1 | inactive | –
40 | CCOc1ccc(CNC(=O)c2ccc3c(c2)nnn3C2CCCC2)cc1 | inactive | –
41 | Cn1cc(S(=O)(=O)N2CCCCCC2)cc1C(=O)N1CCN(c2ccc(F)cc2)CC1 | inactive | –
42 | COCCNC(=O)c1ccc2c(c1)N=C(C)c1cc(C)ccc1S2 | inactive | –
43 | CCOC(=O)c1cccc(NC(=O)c2cc(S(=O)(=O)N3CCCC(C)C3)cn2C)c1 (stereo unspecified) | inactive | –
44 | COc1ccc(Cn2ccnc2SCC(=O)NCc2ccco2)cc1 | inactive | –
45 | COc1ccc(-n2c(=O)c3sc4ccccc4c3n(CC(=O)Nc3cccc(C)c3)c2=O)cc1 | inactive | –
46 | CCOc1ccc(N(CC)S(=O)(=O)N2CCCC(C(=O)NCc3ccc(SC)cc3)C2)cc1 (stereo unspecified) | inactive | –

Row | Compound | activity change, positive = activation | Potency
47 | COc1ccc(NC(=O)CCCc2nnc3n(CCC(C)C)c(=O)c4sccc4n23)c(OC)c1 | inactive | –
48 | Cc1cc(C)cc(OCC(=O)Nc2c(C(=O)c3ccccc3)oc3ccccc23)c1 | inactive | –
49 | Oc1ccccc1-c1nc2ccc(Cl)cn2c1Nc1ccc2c(c1)OCCO2 | inactive | –
50 | O=C(NCc1ccccc1)C(=O)NCC(c1ccco1)S(=O)(=O)c1ccc(Cl)cc1 (stereo unspecified) | inactive | –
51 | CCOc1ccc(/C=C(\C#N)c2nc3ccccc3c(=O)[nH]2)cc1OC | inactive | –
52 | CC(=O)c1ccc(S(=O)(=O)N2CCC(Oc3ccc(-n4cnnn4)cc3)CC2)cc1 | inactive | –
53 | COc1cccc(C(=O)Nc2ccc3oc(-c4ccc5ccccc5c4)nc3c2)c1 | inactive | –
54 | COc1ccc(Cl)cc1NC(=O)CSc1nc2ccccc2c2nc(-c3ccccc3)nn12 | inactive | –
55 | COc1ccc(-c2nc3sc(CCNC(=O)C(C)(C)C)c(C)n3n2)cc1 | inactive | –
56 | CCCN1CN=C(NS(=O)(=O)c2ccc(NC(C)=O)cc2)NC1 | inactive | –
57 | Cc1cccc(N2CCN(C(=O)Cn3ncc4c5ccccc5n(C)c4c3=O)CC2C)c1 (stereo unspecified) | inactive | –
58 | CCn1c(CN2CCC(C)CC2)nc2cc(NC(=O)c3ccccc3[N+](=O)[O-])ccc21 | inactive | –
59 | NCC[C@H](O)C(=O)N[C@@H]1C[C@H](N)[C@@H](O[C@H]2O[C@H](CN)[C@@H](O)[C@H](O)[C@@H]2O)[C@H](O)[C@@H]1O[C@H]1O[C@H](CO)[C@@H](O)[C@H](N)[C@@H]1O | -2.89% [at 0.74 µM, percent change from vehicle, -100% = no light] (inactive) | –
60 | CCn1c(=O)c(=O)n(CC)c2cc(N3CCCCC3)c(NC(=O)c3ccc(Cl)cc3)cc21 | inactive | –
61 | CCCc1nn2c(=O)cc(COC(=O)c3ccc(NC(=O)COc4ccc(F)cc4)cc3)nc2s1 | inactive | –
62 | COc1ccc(CCC(=O)NCCc2csc(-c3ccc(Cl)cc3)n2)cc1 | inactive | –
63 | O=C(CC(c1cccs1)N1Cc2ccccc2C1=O)Nc1ccc(F)cc1F (stereo unspecified) | inactive | –
64 | Cc1ccc(C)c(OCC(=O)Nc2sc3c(c2C#N)CCCC3)c1C | -6.79% [at 11.5 µM, percent change from vehicle, -100% = no light] (inactive) | –
65 | Cc1ccc(OC(=O)CSc2nnc(-c3cccs3)o2)cc1 | inactive | –
66 | Cc1cccc(N2CCN(C(=O)CCn3c(=O)c4cccn4c4cccnc43)CC2C)c1 (stereo unspecified) | inactive | –
67 | COc1ccc(Cn2c(=O)c3oc4ccccc4c3n(CC(=O)Nc3ccc(F)cc3F)c2=O)cc1 | inactive | –
68 | O=C(Nc1cc(C(F)(F)F)ccc1Cl)c1cc2nc(-c3ccc4c(c3)OCO4)cc(C(F)(F)F)n2n1 | inactive | –
69 | COc1cccc(CNC(=O)Cn2ncn3c(cc4ccccc43)c2=O)c1 | inactive | –

Row | Compound | activity change, positive = activation | Potency
70 | CN(Cc1ccccc1)C(=O)CCS(=O)(=O)c1cc(Br)cc2c1N(C(=O)C1CC1)CC2 | inactive | –
71 | COc1ccc(CNC(=O)COCc2cc(-c3cccs3)on2)cc1OC | inactive | –
72 | COc1cc(-c2nnn(CC(=O)NCc3ccccc3)n2)cc(OC)c1OC | inactive | –
73 | O=C(Nc1cc(-c2nc3ccccc3o2)ccc1Cl)c1cc([N+](=O)[O-])ccc1N1CCOCC1 | inactive | –
74 | COc1cccc(NC(=O)N(Cc2cn(C)c3ccccc23)C2CCCCCC2)c1 | inactive | –
75 | COc1ccccc1N1CCN(C(CNC(=O)C(=O)NCc2ccc(C)cc2)c2cccnc2)CC1 (stereo unspecified) | inactive | –
76 | COc1ccc(Cn2c(C(=O)O)c(CNCc3cccc(OC)c3)c3ccc(C)cc32)cc1 | inactive | –
77 | Cc1ccc(C)c(Cn2c(C(=O)O)c(CNCc3cccs3)c3ccccc32)c1 | inactive | –
78 | Cc1ccc(C)c(N2CCN(CCCNC(=O)Nc3ccc(Cl)cc3)CC2)c1 | inactive | –
79 | COC(=O)c1cccc(Cn2nnc3sc4c(c3c2=O)CCC(C(C)(C)C)C4)c1 (stereo unspecified) | inactive | –
80 | Cn1c(=O)c(=O)n(C)c2cc(NC(=O)c3ccccc3Br)ccc21 | inactive | –
81 | Cn1c(=O)cc(OCC(=O)N2CCN(c3ccccc3)CC2)c2ccccc21 | inactive | –
82 | CCC(=O)N1c2ccccc2CC1C(=O)N1CCN(c2ccccc2F)CC1 (stereo unspecified) | inactive | –
83 | CC1CCCN(S(=O)(=O)c2ccc3[nH]c(=O)cc(C(=O)NCCc4ccc(Cl)cc4)c3c2)C1 (stereo unspecified) | inactive | –
84 | CCOc1ccc(NC(=O)CC2C(=O)N(c3cccc(OC)c3)C(=O)N2C2CCCCC2)cc1 (stereo unspecified) | inactive | –
85 | CSc1ccccc1-c1nnc(NC(=O)c2ccc3c(c2)OCCO3)o1 | inactive | –
86 | O=C(Nc1nc2ccc(F)cc2s1)c1nc(SCc2ccccc2F)ncc1Cl | inactive | –
87 | O=c1c(=O)n(Cc2c(F)cccc2Cl)ccn1Cc1ccccc1 | inactive | –
88 | CCCCOc1ccc(C(=O)Nc2cccc(-c3nc4ccccc4o3)c2C)cc1 | inactive | –
89 | COc1cccc(-n2ccn(CC(=O)NCc3ccc(C)cc3)c(=O)c2=O)c1 | inactive | –
90 | CCOC(=O)c1c(C)[nH]c(C)c1S(=O)(=O)N1CCCC(C(=O)NCc2ccccc2Cl)C1 (stereo unspecified) | inactive | –
91 | CCCS(=O)(=O)Nc1cccc(-c2cn3ccsc3n2)c1 | inactive | –

Reference: PubChem BioAssay AID1508624 (National Center for Advancing Translational Sciences (NCATS), 2021)
